Data as given in PubChem BioAssay (EPA / NIEHS).
Several values for one entry are separate records, joined by “and”; a condition that tells them apart may be missing. Equal values may be shown once. Inconclusive results are not listed. A structure can be active in one record and inactive in another. Activity calls are given as the source filed them. The calls were made as follows, unless noted: active = hit-call score of the fitted dose curve at least 0.9, where 1 is the maximum; inconclusive = response in the unintended direction; inactive = score below 0.9.

How the values were obtained:
[1] = Tanguay_ZF_120hpf_SWIM_legacy: (Legacy) Oregon State University Tanguay Lab 120 Hour Post-fertilization zebrafish Assay for Swim Bladder Malformation (AID 2283654);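 also: swim bladder malformation in each larva scored yes or no under brightfield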
In short: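 Dechorionated wild-type Tropical 5D zebrafish embryos, one per well from 6 hpf, were statically exposed at 28C until 120 hpf in 0.64% DMSO. Swim bladder malformation scored as present/absent by brightfield microscopy; not scored in dead larvae.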

[2] = Tanguay_ZF_120hpf_TRUN_legacy: (Legacy) Oregon State University Tanguay Lab 120 Hour Post-fertilization zebrafish Assay for Truncated Body (AID 2283655)
In short: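 Binary presence/absence of truncated body is recorded at 120 hpf by brightfield, with non-mortality endpoints skipped after death. Exposure is static from 6 hpf in sealed dark plates at 28C, using dechorionated wild-type zebrafish, 0.64% DMSO.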

[3] = Tanguay_ZF_120hpf_NC_legacy: (Legacy) Oregon State University Tanguay Lab 120 Hour Post-fertilization zebrafish Assay for Notochord and Tail Malformation (AID 2283656)
In short: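 Dechorionated Tropical 5D wild-type zebrafish embryos, one per well from 6 hpf, statically exposed to 120 hpf at 28C in 0.64% DMSO final. Notochord distortion scored present/absent by brightfield; dead embryos excluded.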

[4] = read-out: ABC Transporter (ABCB1), ABCB1 (gene 5243); assay: CLD_ABCB1_6hr: CellzDirect (CLD) Gene Expression Assay for ABC Transporter (ABCB1) at 6 hours (AID 2283659);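 also: hits raise ABCB1 transcript above the DMSO vehicle baseline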
In short: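 Primary human hepatocytes (two donor preparations) dosed daily for two days with chemicals at multiple concentrations, 0.2% DMSO vehicle; harvested 6 h post-dose. ABCB1 mRNA induction quantified by qNPA chemiluminescence; gain-of-signal fitted versus DMSO.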

[5] = read-out: Broad substrate specificity ATP-binding cassette transporter ABCG2 (Homo sapiens) (UniProt Q9UNQ0); assay: CLD_ABCG2_6hr: CellzDirect (CLD) Gene Expression Assay for ABC Transporter (ABCG2) at 6 hours (AID 2283660)
In short: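 Primary human hepatocytes dosed daily with chemicals at multiple concentrations (0.2% DMSO vehicle), harvested 6 h after dosing. ABCG2 mRNA induction read by quantitative nuclease protection assay (qNPA) chemiluminescence; gain of signal fitted against DMSO baseline.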

[6] = read-out: solute carrier (SLC10A1), SLC10A1 (gene 6554); assay: LTEA_HepaRG_SLC10A1: Life Technologies and Expression Analysis (LTEA) Assay for solute carrier (SLC10A1) using HepaRG (AID 2283657; active = hit-call score of the fitted dose curve at least 0.9, where 1 is the maximum; inactive = score below 0.9); conditions: mRNA level, 48 h; actives raise or lower the signal
In short: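 HepaRG cells (single lot) exposed 48 h in serum-free induction medium, 8-point half-log series from 100 uM top in 0.5% DMSO, duplicate. SLC10A1 mRNA by qRT-PCR normalised to ACTB, GAPDH, POLR2A; bidirectional fit versus DMSO.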

[7] = read-out: xenobiotic metabolism (CYP1A2), CYP1A2 (gene 1544); assay: CLD_CYP1A2_6hr: CellzDirect (CLD) Gene Expression Assay for xenobiotic metabolism (CYP1A2) at 6 hours (AID 2283663);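 also: potency is for induction meaning a rise in mRNA above DMSO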
In short: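 Primary human hepatocytes from two donor preparations, dosed daily with multiple concentrations in 0.2% DMSO and harvested at 6 h. CYP1A2 mRNA induction measured by chemiluminescent qNPA, gain of signal fitted against DMSO; cytotoxicity flagged morphologically.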

[8] = read-out: matrix metalloproteinase-1 (MMP1), MMP1 (gene 4312); assay: LTEA_HepaRG_MMP1: Life Technologies and Expression Analysis (LTEA) Assay for matrix metalloproteinase-1 (MMP1) using HepaRG (AID 2283658; active = hit-call score of the fitted dose curve at least 0.9, where 1 is the maximum; inactive = score below 0.9); conditions: mRNA level, 48 h; actives raise or lower the signal
In short: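 qRT-PCR (TaqMan, Fluidigm arrays) of MMP1 transcript, normalized against three housekeeping genes and fitted in both directions relative to 0.5% DMSO vehicle. Human HepaRG cultures received duplicate 48 h exposures across 8 points, highest 100 uM with half-log steps.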

[9] = tested on: Thyroperoxidase (TPO), gene 54314; assay: CCTE_Simmons_AUR_rTPO: CCTE's Amplex UltraRed Assay for Thyroperoxidase (TPO) Inhibition, Simmons Lab (AID 2283662);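 also: potency for loss of signal meaning inhibition of peroxidase activity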
In short: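 Rat thyroid microsomes (5 ug protein) were incubated with test compound (8 concentrations, 5 nM–87.5 uM final, 0.5% DMSO), 25 uM Amplex UltraRed and 300 uM H2O2 in 200 mM phosphate buffer for 30 min at 37C in the dark; fluorescence read at 544/590 nm.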

[10] = read-out: xenobiotic metabolism (CYP1A1), CYP1A1 (gene 1543); assay: CLD_CYP1A1_6hr: CellzDirect (CLD) Gene Expression Assay for xenobiotic metabolism (CYP1A1) at 6 hours (AID 2283661);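 also: potency for transcript induction above DMSO vehicle baseline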
In short: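 Primary human hepatocytes from two donors, compound versus 0.2% DMSO vehicle. CYP1A1 mRNA measured 6 h after dosing by quantitative nuclease protection assay with chemiluminescent read-out; induction fitted relative to DMSO, cytotoxicity flagged by microscopy.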

Broad substrate specificity ATP-binding cassette transporter ABCG2 (Homo sapiens), sequence (Q9UNQ0 whole entry, looked up): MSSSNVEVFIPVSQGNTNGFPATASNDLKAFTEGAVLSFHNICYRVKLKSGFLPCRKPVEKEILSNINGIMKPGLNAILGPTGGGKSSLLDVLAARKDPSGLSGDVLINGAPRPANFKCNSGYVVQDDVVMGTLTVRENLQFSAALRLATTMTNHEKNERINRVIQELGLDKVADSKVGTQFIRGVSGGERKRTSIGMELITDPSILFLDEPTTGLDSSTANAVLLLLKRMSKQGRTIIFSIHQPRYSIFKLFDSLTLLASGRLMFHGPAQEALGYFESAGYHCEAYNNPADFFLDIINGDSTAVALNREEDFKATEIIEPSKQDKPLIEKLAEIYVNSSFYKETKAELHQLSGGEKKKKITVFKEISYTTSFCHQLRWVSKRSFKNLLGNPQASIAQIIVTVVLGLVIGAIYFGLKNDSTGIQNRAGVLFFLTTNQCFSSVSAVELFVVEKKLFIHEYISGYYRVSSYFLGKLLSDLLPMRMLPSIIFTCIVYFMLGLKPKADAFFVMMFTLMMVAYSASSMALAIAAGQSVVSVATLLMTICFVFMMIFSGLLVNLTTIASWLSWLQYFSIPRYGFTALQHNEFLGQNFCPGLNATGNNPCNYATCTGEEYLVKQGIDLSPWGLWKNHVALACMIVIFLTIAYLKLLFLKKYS

In the case of CCN(CC)C(=O)c1cccc(C)c1, the outcome [1] was “inactive”, the outcome [2] was “inactive” and the outcome [3] was “inactive”. The outcome [4] was “inactive” and the outcome [5] was “inactive”.

In the case of COC(=O)CSc1cc(N=c2sc(=O)n3n2CCCC3)c(F)cc1Cl, the outcome [1] was “inactive”, the outcome [2] was “inactive” and the outcome [3] was “inactive”. The outcome [4] was “inactive” and the outcome [5] was “inactive”.

For S=C(S)NCCNC(=S)S.[Mn+2].[S-]C([S-])=NCCN=C([S-])[S-].[Zn+2], the outcome [1] was “inactive”, the outcome [2] was “inactive” and the outcome [3] was “inactive”. The AC50 [6] was 1.74 µM (active), the outcome [4] was “inactive” and the outcome [5] was “inactive”. The AC50 [7] was 2.75 µM (active).

With CCCCOCCOCCOCc1cc2c(cc1CCC)OCO2 the outcome [1] was “inactive”, the AC50 [2] was 48 µM (active) and the outcome [3] was “inactive”. The AC50 [6] was 67.7 µM (active), the outcome [8] was “inactive” and the outcome [5] was “inactive”. For the same compound, the AC50 [9] was 34.2 µM (active).

In the case of O=C(Nc1ccc([N+](=O)[O-])cc1Cl)c1cc(Cl)ccc1O, the outcome [1] was “inactive”, the outcome [2] was “inactive” and the outcome [3] was “inactive”. For the same compound, the outcome [4] was “inactive”, the outcome [5] was “inactive” and the AC50 [9] was 3.56 µM (active).

With N#CSCSc1nc2ccccc2s1 the outcome [1] was “inactive”, the outcome [2] was “inactive” and the outcome [3] was “inactive”. For the same compound, the AC50 [6] was 83.6 µM (active), the outcome [8] was “inactive” and the outcome [4] was “inactive”. The outcome [5] was “inactive” and the AC50 [9] was 2.57 µM (active).

For CCCCCOC(=O)COc1cc(N2C(=O)C3=C(CCCC3)C2=O)c(F)cc1Cl, the outcome [1] was “inactive”, the outcome [2] was “inactive” and the outcome [3] was “inactive”. The outcome [4] was “inactive” and the outcome [5] was “inactive”.

With CC(=O)[C@H]1CC[C@H]2[C@@H]3CCC4=CC(=O)CC[C@]4(C)[C@H]3CC[C@]12C the outcome [1] was “inactive” and the outcome [2] was “inactive”.

For CCOC(=O)C(C)Oc1ccc(Oc2nc3ccc(Cl)cc3o2)cc1 (configuration not stated), the outcome [1] was “inactive”, the outcome [2] was “inactive” and the outcome [3] was “inactive”. The outcome [4] was “inactive” and the AC50 [9] was 43.6 µM (active).

In the case of CCCCC(CC)COC(=O)c1ccccc1C(=O)O (configuration not stated), the outcome [1] was “inactive”, the outcome [2] was “inactive” and the outcome [3] was “inactive”. For the same compound, the outcome [4] was “inactive” and the outcome [5] was “inactive”.

In the case of CCOC(=O)COc1cc(-n2ncc(C(F)(F)F)c(C)c2=O)c(F)cc1Cl, the outcome [1] was “inactive”, the outcome [2] was “inactive” and the outcome [3] was “inactive”. For the same compound, the outcome [4] was “inactive”.

With Oc1ccc(C(c2ccc(O)cc2)C(Cl)(Cl)Cl)cc1 the AC50 [1] was 202 µM (active), the AC50 [2] was 69.5 µM (active) and the outcome [3] was “inactive”. The outcome [4] was “inactive” and the AC50 [9] was 4.87 µM (active).

In the case of COCCO, the outcome [1] was “inactive”, the outcome [2] was “inactive” and the outcome [3] was “inactive”. The outcome [6] was “inactive”, the outcome [8] was “inactive” and the outcome [4] was “inactive”. The outcome [5] was “inactive”.

In the case of CCC(C)OC(=O)N1CCCCC1CCO (configuration not stated), the outcome [1] was “inactive”, the outcome [2] was “inactive” and the outcome [3] was “inactive”. For the same compound, the outcome [4] was “inactive” and the outcome [5] was “inactive”.

For c1ccc2[nH]c(-c3cscn3)nc2c1, the outcome [1] was “inactive”, the outcome [2] was “inactive” and the outcome [3] was “inactive”. For the same compound, the outcome [4] was “inactive”.

In the case of CCNc1nc(N)nc(Cl)n1, the outcome [1] was “inactive”, the outcome [2] was “inactive” and the outcome [3] was “inactive”. The outcome [4] was “inactive” and the outcome [5] was “inactive”.

With O=C(c1ccccc1)C1CCCCC1 the outcome [1] was “inactive”, the outcome [2] was “inactive” and the outcome [3] was “inactive”.

For CCCCC(CC)CN1C(=O)C2C3C=CC(C3)C2C1=O (configuration not stated), the outcome [1] was “inactive”, the outcome [2] was “inactive” and the outcome [3] was “inactive”. For the same compound, the outcome [4] was “inactive”, the outcome [5] was “inactive” and the AC50 [10] was 6.62 µM (active).

For COC(=O)c1ccccc1C(=O)O, the outcome [1] was “inactive”, the outcome [2] was “inactive” and the outcome [3] was “inactive”. For the same compound, the outcome [6] was “inactive”, the outcome [8] was “inactive” and the outcome [4] was “inactive”. For the same compound, the outcome [5] was “inactive”.

With CC(C)(c1ccc(O)cc1)c1ccc(O)cc1 the AC50 [1] was 37.5 µM (active), the outcome [1] was “inactive” and the AC50 [2] was 25.9 µM (active) and 43.8 µM (active). The outcome [2] was “inactive”, the outcome [3] was “inactive” and the outcome [4] was “inactive”. For the same compound, the outcome [5] was “inactive”.

With O=C(O)c1ccccc1 the outcome [1] was “inactive”, the outcome [2] was “inactive” and the outcome [3] was “inactive”. For the same compound, the outcome [6] was “inactive” and the outcome [8] was “inactive”.

In the case of CSC(=O)c1cccc2nnsc12, the outcome [1] was “inactive”, the outcome [2] was “inactive” and the outcome [3] was “inactive”. The outcome [4] was “inactive”, the AC50 [9] was 0.303 µM (active) and the AC50 [7] was 33.3 µM (active).

In the case of CCOC(=O)c1ccc(O)cc1, the outcome [1] was “inactive”, the outcome [2] was “inactive” and the outcome [3] was “inactive”.
